ChEMBL document CHEMBL3988442, “University of Dundee, Small-Polar-MMV Screening Library” (2021)
Hit rate of the full screen: of about 48,000 compounds, about 13,000 (27%) showed an effect of 50% or more. The list shows a part of the results.

The molecules below were run on Wolbachia pipientis (assay: Anti-Wolbachia Cell-Based Screen). Conditions: 5 µM.
Format: functional
Set-up: scale not given: in the data most compounds retested in dose-response had high values

Row | Structure (SMILES) | Percent Effect [%]
1 | CCN1CC(C(=O)NCc2ccccc2-n2cccn2)CC1=O (centres undefined) | 3.983
2 | CN(c1ccc(-c2nc(C3CC3)no2)cn1)C1CCOCC1 | 5.539
3 | CCn1nc(C)cc1C(=O)N1CCOc2ccc(OC)cc21 | 4.6
4 | O=C(Cn1c(=O)nc2n1C(=O)N(c1ccccc1)C2)Nc1ccccc1 | 2.08
5 | Cn1cc(C2CC(=O)NC23CCN(C(=O)c2cccnc2)CC3)cn1.O=C(O)C(F)(F)F (centres undefined) | 11.55
6 | COCCN1Cc2ccccc2C2(CCN(C(=O)c3ccco3)CC2)C1 | 91.37
7 | CCN(CCNCc1cccc(C#N)c1)C1CC1 | -10.23
8 | CCCc1nnc(NC(=O)NC2CCOc3ccccc32)s1 (centres undefined) | -4.049
9 | Cc1cccc(N2N=C(C(=O)NC(C)CCc3ccco3)CCC2=O)c1 (centres undefined) | 5.008
10 | Cc1cc(C)cc(NC(=O)Cc2c(C)nc3c(c2C)c(=O)[nH]n3C)c1 | 3.943
11 | CC(C)(C)NS(=O)(=O)c1ccccc1CNCc1ccccc1 | 8.138
12 | CN(CCNS(C)(=O)=O)CC(c1cccs1)N1CCOCC1 (centres undefined) | -6.912
13 | COc1cc(C)ccc1OCC(=O)NS(=O)(=O)c1ccc(Br)s1 | 133.3
14 | CC(=O)N[C@@H]1CN(C(=O)c2ccoc2)C[C@H]1c1ccc(C)cc1 | 0.232
15 | Cc1cc(-c2nn3c(C)nnc3s2)n[nH]1 | 0.3213
16 | Cc1nc(C)c2c(n1)CCN(Cc1ccsc1)CC2 | 5.852
17 | Cc1nc2n(n1)CC(NCc1nc(-c3cccnc3)no1)CC2 (centres undefined) | -5.692
18 | CN1CCCC2(CCN(C(=O)CCn3cncn3)C2)C1=O (centres undefined) | -41.8
19 | Cc1cnn(CCNCc2nc(-c3ccccc3Cl)no2)c1 | -13.51
20 | Cc1ncsc1CNc1cccc(OCCN2CCCC2)c1 | 8.667
21 | O=C1CCCN1Cc1nnn2c1CN(c1ncccn1)CCC2 | -7.828
22 | COCCN1CCC(CN(CC2CCCO2)C(=O)Cn2cccn2)CC1 (centres undefined) | 105.2
23 | CN(C)CCNC(=O)c1ccc2ccc(N(C)CC3CC3)n2c1 | 115.7
24 | CCc1nc(-c2noc3ccc(C(=O)N(C)CCOC)cc23)co1 | 2.681
25 | N#Cc1cccc(SCCS(N)(=O)=O)c1 | 2.301

Row | Structure (SMILES) | Percent Effect [%]
26 | NC(=O)c1nc(COc2ccc3c(c2)OCO3)no1 | 26.77
27 | CC(c1nccs1)N(C)Cc1ccc(CCC(C)(C)O)cc1 (centres undefined) | -1.522
28 | O=C(c1ccco1)N1CCC(CSCc2ccco2)CC1 | -5.267
29 | Cc1ccc(C)c(-c2[nH]c3ccccc3c2C(=O)O)c1 | 107.7
30 | Cn1cc(CN2CCC(F)(F)C3(CCN(c4cccnc4)C3)C2)cn1.O=C(O)C(F)(F)F.O=C(O)C(F)(F)F (centres undefined) | 116.7
31 | Cc1c(NC(=O)c2noc3c2CCCC3)cnn1C | 77.55
32 | CN(CCN1CCCC1)c1nccc(N2CCN[C@H]3CS(=O)(=O)C[C@H]32)n1 | -5.82
33 | O=C(c1ccc2[nH]nnc2c1)N1CCCC(n2cccn2)C1 (centres undefined) | -7.495
34 | NC(=O)C(CNC(=O)CCc1ccccc1)Cc1ccc(F)cc1 (centres undefined) | 119.3
35 | Clc1ccc(C2(NCc3noc(C4CC4)n3)CCC2)cc1 | 3.298
36 | C=C(C)COc1cccc(C(=O)N(CC)Cc2nc(COC)no2)c1 | -39.48
37 | Cc1cccc(C)c1OC1CCN(Cc2ccn(C)c(=O)c2)CC1 | 80.01
38 | CN(Cc1ccncc1)C1CCC[C@@H]2CN(c3ncccn3)C[C@H]12 (some centres undefined) | -7.905
39 | O=C1CCCN1CCc1noc(-c2ccc3[nH]cnc3c2)n1 | -10.57
40 | CN(CC(=O)N1CCC(Oc2ccc(C(F)(F)F)cn2)CC1)S(C)(=O)=O | 103.2
41 | Cc1cccc(C(C(=O)NCC2(O)CCCCC2)N(C)C)c1 (centres undefined) | -2.512
42 | Cc1cc(C)n(NC(=O)c2ccccc2C)c(=O)c1 | 92.68
43 | c1ccc(Cc2noc(-c3ccc(NCC4CCCOC4)nc3)n2)cc1 (centres undefined) | 130.1
44 | O=C(NCC1CCCCC1)N1C[C@H]2C[C@H](C(=O)N3CCOCC3)[C@@H](C1)O2 | -10.09
45 | Cc1ccc(C(=O)N(C)Cc2csc(C)n2)c(=O)[nH]1 | 127.5
46 | Cc1nc(CN2CCC(CNC(=O)C3(C)CCCC3)CC2)oc1C | -9.195
47 | CNC(=O)NC(=O)CCN1CCOC(c2ccc(Br)cc2)C1 (centres undefined) | 0.8414
48 | O=C(O)C(F)(F)F.O=C([C@@H]1COC[C@H]2CN(C3CCCC3)C[C@H]21)N1CCC(F)CC1 | -0.4691
49 | CN1CC(Oc2ccccc2)=NC(SCC(=O)Nc2ccc(Cl)cc2)=N1 | 11.53
50 | CCN(CC(=O)NC)C(=O)c1csc(Cc2ccccc2)n1 | -20.14

Row | Structure (SMILES) | Percent Effect [%]
51 | CC1=NOC(C(=O)N(C)CCCn2nc(C)cc2C)C1 (centres undefined) | 25.07
52 | Cc1nn(C)c2nc(NC(C)c3nnn[nH]3)sc12 (centres undefined) | 114.7
53 | c1ccc(CN2CCc3ncnc(-c4cncnc4)c3CC2)nc1 | -4.171
54 | CN(Cc1ccc(-n2cccn2)cc1)Cc1ncc[nH]1 | -13.82
55 | Cc1cc(C(=O)N2CCC(Nc3cccnc3)CC2)c(C)s1 | 98.75
56 | CCn1cnnc1CNC(=O)N1CCOC(c2ccccc2Cl)C1 (centres undefined) | -10.89
57 | Cc1cc(=O)n2nc(Oc3cccc(C(N)=O)c3)sc2n1 | 92.57
58 | Cc1ccccc1C(=O)NC1CCN(c2cnn(C)c2)C1=O (centres undefined) | -0.04337
59 | Cc1ccc(N2CC[C@H]3OCC[C@@]3(C(=O)N(C)C)C2)nn1 | 116.6
60 | O=C(O)C(F)(F)F.O=C1[C@H]2CN(S(=O)(=O)c3ccccc3)C[C@H]2CN1Cc1cccnc1 | 108.5
61 | CNC(=O)C1CCCCN1C(=O)CCn1cnc2sccc2c1=O (centres undefined) | 2.602
62 | CC(C)Cc1cc(CNC(=O)c2cccc3c2NCCC3)no1 | 2.864
63 | O=C(NCC(O)c1ccc(Cl)s1)c1ccoc1 (centres undefined) | 3.126
64 | Cc1nc(C2CCN(C(=O)c3ccn(C)n3)CC2)c2sccn12 | 109.4
65 | COc1ccccc1CN(Cc1nc2c(cnn2C)c(=O)[nH]1)C1CC1 | 17.98
66 | Cc1nc(=O)c2ccccc2n1C1=CCN(CC(=O)N2CCCC2)CC1 | 121.3
67 | Cc1cnn(CC(=O)N2CCC(c3ccn4nccc4n3)CC2)c1 | 130
68 | CC(C)N1CC(C(=O)NCc2ccnc(-n3cccn3)c2)CC1=O (centres undefined) | -4.025
69 | O=C(NCC1(O)CCOc2ccccc21)Nc1ccccc1 (centres undefined) | -14.8
70 | CCOc1ncccc1Cn1cc(-c2ccc(CO)o2)nn1 | -3.735
71 | Cc1cc2c(cc1C)OC(C(=O)NCCNC(=O)C1CCCC1)C2 (centres undefined) | -3.964
72 | O=C(NC1CC1)C1CCc2nnc(-c3cccc(C(F)(F)F)c3)n21 (centres undefined) | 107.7
73 | Cc1ncsc1CNC(=O)CCN1CCN(c2ccccn2)CC1 | -8.127
74 | O=C(CSc1ccncc1)N1CCC2(CC1)c1ccccc1CC2O (centres undefined) | -6.227
75 | CCOCCNC(=O)c1cnc(Sc2nccn2C)c(Cl)c1 | 13.89

Row | Structure (SMILES) | Percent Effect [%]
76 | CCN1CCC(CC(=O)N[C@H](C(=O)O)c2cccc(F)c2F)CC1 | 0.01063
77 | O=C(Nc1ccc(S(=O)(=O)Nc2ccccc2)cc1)N1CCCC1 | 10.15
78 | CS(=O)(=O)N1CCCC(n2nnn(-c3ccccc3)c2=O)C1 (centres undefined) | 149.4
79 | CCCS(=O)(=O)N1C[C@@H]2CN(Cc3cnn(C)c3)CCO[C@@H]2C1.O=C(O)C(F)(F)F | -20.93
80 | Cc1csc2c(=O)n(CCN3CCNCC3)cnc12 | -1.772
81 | O=C(CN1CCC2(CCCCC2)C1)NCC(F)(F)F | -17.09
82 | CCOc1cccc(NCc2cnc(N3CCN(C)CC3)nc2)n1 | 6.944
83 | O=c1cc(N2CCNCC2)cnn1CCc1ccc(F)cc1 | -7.094
84 | COc1cccc(CC(=O)N2CCCN(c3ccnc(C)c3)CC2)c1 | -23.77
85 | CNC(=O)Cc1noc(Cc2cccc(Cl)c2)n1 | 10.38
86 | CCOCCC(=O)N1Cc2cnc(-c3ccccc3)nc2C1 | -9.321
87 | O=C(CNCCn1cccn1)NCC1(c2ccccc2)CCC1 | 123.8
88 | N#Cc1cc(F)c(NCc2ccc(F)cc2)c(F)c1 | 53.8
89 | O=C(C1CNCCO1)N1CCCC(c2ccccc2)(c2ccccc2)C1 (centres undefined) | -4.785
90 | OCc1cc2ccccc2nc1NCC1CC1 | 2.516
91 | O=C(c1cc2c(s1)CCN2C(=O)C1CC1)N1CCCC1 | -2.581
92 | CNc1nc(C(=O)N2CCC3(CCCN(CC4CC4)C3=O)C2)cs1 (centres undefined) | -46.01
93 | CNC(=O)C1CCN(C(=O)NCc2ccc(C)n2C)CC1 | -3.399
94 | CN(Cc1ccncn1)C(=O)c1cccc(CCC(C)(C)O)c1 | -19.37
95 | O=c1n(CCSCc2ccccc2Br)nc2ccccn12 | -15.86
96 | Cc1ccc(F)c(OC2(C(=O)O)CCN(C(=O)c3ccncc3)CC2)c1 | 12.09
97 | O=C(CC1CSc2nccc(=O)n21)NCc1cc(-c2ccco2)on1 (centres undefined) | -4.448
98 | CC(C)OCCCNC(=O)c1ccc(-c2ccco2)[nH]c1=O | -5.072
99 | c1csc(-c2nc(CN3CCCC3Cn3cncn3)co2)c1 (centres undefined) | 2.244
